# Laboratory results from the supplement of paper PMC6555819.
# Assays:
# Experiment in all cases: PBM binding z-score (relative to random genomic background probes); higher = stronger binding; sequences stand for … in GC…GCGATTGACAGCGTAGAATGAAGG
# [1] = tested on: FXR:RXRa (NR concentration 270 nM, RXRa partner concentration 90 nM)
# Outline: (§1)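 Ligand-free nuclear receptor dimers were applied to custom Agilent 4×180K protein-binding microarrays whose double-stranded probes carried direct-repeat seeds, single-nucleotide variants, half-site ablations and random human genomic background sequences in 34-nt variable regions. Incubation lasted 1 h. Binding z-scores were computed against the random background probes from regression-normalized fluorescence.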
# [2] = tested on: LXRa:RXRa (NR concentration 270 nM, RXRa partner concentration 90 nM)
# Outline: as §1
# [3] = tested on: LXRa homodimer (NR concentration 270 nM)
# Outline: as §1
# [4] = tested on: LXRb:RXRa (NR concentration 270 nM, RXRa partner concentration 90 nM)
# Outline: as §1
# [5] = tested on: LXRb homodimer (NR concentration 270 nM)
# Outline: as §1
# [6] = tested on: PPARa:RXRa (NR concentration 270 nM, RXRa partner concentration 90 nM)
# Outline: as §1
# [7] = tested on: PPARg:RXRa (NR concentration 180 nM, RXRa partner concentration 90 nM)
# Outline: as §1
# [8] = tested on: PPARg:RXRa 270nM:90nM, anti-RXR (NR concentration 270 nM, RXRa partner concentration 90 nM)
# Outline: as §1
# [9] = tested on: PPARg:RXRa 30nM:10nM, anti-RXR (NR concentration 30 nM, RXRa partner concentration 10 nM)
# Outline: as §1
# [10] = tested on: PPARg:RXRa 90nM:30nM, anti-RXR (NR concentration 90 nM, RXRa partner concentration 30 nM)
# Outline: as §1
# [11] = tested on: PPARg:RXRa DBDmut IVT, anti-RXR (DBD mutation: RXRa K156A/R161A, NR concentration 270 nM, RXRa partner concentration 90 nM)
# Outline: as §1
# [12] = tested on: PPARg:RXRa IVT, anti-PPARg (NR concentration 270 nM, RXRa partner concentration 90 nM)
# Outline: as §1
# [13] = tested on: PPARg DBDmut:RXRa IVT, anti-PPARg (DBD mutation: PPARg1 K132A/R137A, NR concentration 270 nM, RXRa partner concentration 90 nM)
# Outline: as §1
# [14] = tested on: PPARg DBDmut IVT, anti-PPARg (DBD mutation: PPARg1 K132A/R137A, NR concentration 270 nM)
# Outline: as §1
# [15] = tested on: PPARg homodimer (NR concentration 180 nM)
# Outline: as §1
# [16] = tested on: PXR:RXRa (NR concentration 270 nM, RXRa partner concentration 90 nM)
# Outline: as §1
# [17] = tested on: PXR homodimer (NR concentration 270 nM)
# Outline: as §1
# [18] = tested on: RARa:RXR (NR concentration 270 nM, RXRa partner concentration 90 nM)
# Outline: as §1
# [19] = tested on: RARa homodimer (NR concentration 270 nM)
# Outline: as §1
# [20] = tested on: RARb:RXRa (NR concentration 270 nM, RXRa partner concentration 90 nM)
# Outline: as §1
Sequence,PBM binding z-score [1],PBM binding z-score [2],PBM binding z-score [3],PBM binding z-score [4],PBM binding z-score [5],PBM binding z-score [6],PBM binding z-score [7],PBM binding z-score [8],PBM binding z-score [9],PBM binding z-score [10],PBM binding z-score [11],PBM binding z-score [12],PBM binding z-score [13],PBM binding z-score [14],PBM binding z-score [15],PBM binding z-score [16],PBM binding z-score [17],PBM binding z-score [18],PBM binding z-score [19],PBM binding z-score [20]
CCTAGGTGGTCAGGAGGTCACACACCGGATATGA,3.9,3.3,1.72,3.05,0.062,3.95,3.45,3.53,1.29,3.03,0.549,3.02,-0.0513,-0.161,3.26,4.04,1.33,4.78,1.85,3.71
GGAACGAGGGCACAGTTGATAGCATCTGTCGACG,0.318,0.136,-0.684,-0.053,-0.903,1.95,3.25,3.63,1.56,3.28,3.74,3.92,0.579,-0.629,0.434,0.227,-0.335,0.367,-0.231,2.02
GGAACGAGGGCATCCGAGTTGATAGCATGGCGAT,1.24,0.897,-0.543,-0.129,-0.874,1.53,1.15,0.688,-0.271,-0.0258,2.9,2.23,-0.317,-0.705,-0.0747,3.67,0.048,0.949,-0.37,1.78
CCTGCTAGGTCAATGGTGAGCTAAAGCAGCTCGC,2.56,1.58,-0.54,0.808,-0.0982,2.57,2.46,2.99,1.2,2.5,4.2,3.22,-0.736,-0.744,0.822,0.37,-0.961,1.09,-0.333,3.51
GCTTACGGGTCAAAGCTTATAGCATGAATAGAAT,6.25,3.79,-0.13,3.78,0.156,5.7,4.76,5.32,2.66,4.08,4.24,3.92,0.68,0.139,1.56,2.98,-0.218,4.44,-0.0595,3.83
ATCGAAAGGTCGAAGGCGAGTATACCCACCCGAA,4.01,3.3,0.25,2.4,0.608,3.71,2.33,2.5,0.887,1.49,-0.0271,1.19,0.286,0.268,1.03,2.14,-0.132,2.87,0.519,3.57
TAATATAGGTAATACAGGTGAAAGTCGGCATCTA,0.455,1.04,0.599,0.603,0.797,2.57,3.18,3,2,2.17,5.72,5.56,2.44,1.91,1.32,0.362,0.607,0.476,1.83,0.621
AGTCTAAGTTCACTAGGTAACGTAAGATTCAGCT,2.84,3.02,0.822,1.84,0.221,3.63,2.98,3.85,1.57,3.02,2.75,3.66,0.895,1.1,1.24,3.63,4.11,1.93,0.914,3.58
GCTTGTAGATCAAGGTTAATAAAGACTAAGCTAA,-0.0696,2.14,-0.45,0.661,-0.608,1,1.29,2.36,0.581,1.78,1.14,0.996,-0.734,0.456,-0.133,0.16,0.327,0.282,0.0284,0.519
CTCGAAAGGTCGGTTGAGGTAAGTATACGGATAA,1.93,1.41,-0.197,1.28,-0.165,2.34,0.4,0.787,0.0171,0.608,-0.106,0.306,-0.141,0.138,0.476,2.45,0.12,1.54,-0.0404,2.64
CCTAGCAGGCCAGGGTCACTCACGCATTTCGCTT,2.04,1.57,-0.247,1.73,-0.927,2.94,0.599,1.29,-0.606,0.36,0.345,0.942,-0.473,-1.26,1.45,2.31,-0.101,3.17,0.177,2.41
CCTACTGGGCCAAAGGTCACTGATTCCAATGCTC,4.23,4.62,2.37,4.72,0.63,6.39,12.2,10.6,10.2,11.6,5.75,7.12,0.0303,-0.418,3.54,5.27,1.1,6.62,1.82,4.56
TGTCAAAGTTCAAAGATAACGTAAGTATCCACAC,6.56,6.17,4.28,4.11,2.1,5.01,7.86,6.97,4.95,6.88,-0.252,3.78,1.64,1.45,2.47,4.66,3.83,3.6,1.54,4.92
CCGACTGGGGCAAAGGATACCATACTCAGTACGA,-0.424,-0.501,-0.0956,-0.347,-1.05,1.32,4.4,5.19,3.28,5.31,3.85,3.35,-0.00815,-0.219,0.339,-0.407,-0.363,-0.246,-0.215,0.425
ATCGAAAGGTCGACGAGGTGACTATACACCGTTT,4.76,3.44,0.283,3.17,0.252,4.53,3.26,3.2,1.22,2.33,1.03,2.4,1.08,0.608,1.89,3.44,0.829,3.99,0.449,4.01
CCGAGTAGTTTATGGGGCATTCAGGCAACGGTGA,0.0687,-0.0173,-0.197,0.53,-0.0668,0.806,0.147,0.448,-0.234,0.108,1.6,1.4,-0.427,-0.259,0.266,-0.181,-0.00127,-0.101,-0.193,0.282
TTACCAGGGTGAAGGTCGTTGATCCCTCTGTAGA,1.98,1.73,-0.022,1.44,-0.184,3.62,6.75,6.39,4.84,6.33,1.33,3.97,0.161,-0.0741,1.08,1.6,0.104,1.86,-0.0972,1.69
ATATGTAGGTTACATCTGGGTCATTCAGGCTATG,1.65,3.57,1.05,2.18,0.621,4.01,5.41,4.89,2.26,3.88,7.49,7.53,2.55,1.93,1.95,2.11,1.05,2.38,0.399,2.18
CGAAGTAGGTCATTGACAGGACAGTGAATAGTAA,4.75,3.56,0.791,2.6,0.392,5.05,7.92,6.67,4.6,6.57,8.42,8.66,3.43,2.58,2.08,2.16,0.395,2.66,0.16,3.58
CAAACTAGGTAAAGAGGTCAAAGTCCGCTTCCCG,4.77,5.01,4.55,4.65,1.08,5.7,6.6,6.92,5.17,7.2,6.78,6.91,3.48,1.44,5.18,5.5,2.02,6.1,1.43,3.95
TCATATAGGTACAGGTGAAAGTCGAACGATATGA,0.652,0.533,-0.0804,0.777,-0.304,1.62,1.23,2.41,3.76,2.76,2.01,1.83,1.45,1.06,0.632,0.509,-0.0466,0.718,0.84,0.896
ATCTCTAGGTAATAGTTCAGTGAATCCCGAGGAT,0.178,0.499,0.496,0.482,0.778,3.1,5.39,6.33,5.08,6.63,2.36,2.79,1.15,2.02,1.07,0.458,0.386,0.192,1.4,1.16
GCTGTTAGGTCAACTGATGGTCAGCTAAAGCTCG,4.8,3.67,0.551,2.5,1.02,3.78,2,2.74,0.501,1.61,4.04,2.94,0.716,0.227,3.51,2.32,-0.291,3.69,0.121,4.4
TCGAGTAGGTTAGTGGCATTCAGAATGGCGTCGA,-0.429,-0.347,-0.383,-0.122,-1.05,0.197,-0.294,0.534,0.972,0.858,2.03,1.11,-1.08,-0.671,0.509,-0.288,-0.134,-0.0955,-0.37,0.0922
AGAATGAGGTTACCAAAGATCACGGAAACGCTTG,2.28,6.94,0.129,3.82,-0.202,3.5,2.79,2.7,0.915,2.03,3.7,3.26,1.1,0.644,0.807,2.1,-0.253,2.3,0.0214,2.15
AGTCAAAGTTCATCTAGGCAACGTAAGATATGCT,6.17,6.15,4.67,3.78,1.77,4.92,6.47,6.11,3.4,5.44,0.192,3.08,1.23,0.857,2.59,5.11,4.94,3.62,0.925,5.1
ATCCCTAGGTAAAGTTCAGTGAAAGATCGATAGA,0.939,1.71,1.52,1.19,0.53,1.8,2.37,3.48,1.57,3.25,0.383,1.01,0.372,0.771,1.6,1.63,2.29,0.943,1.49,2.39
TCTTGTGGATCAATAGAGGTTAAGAAAGTGCGCT,0.938,3.27,0.355,1.91,0.376,1.63,-0.178,1.51,2.31,1.64,1.7,0.901,0.673,0.819,0.64,2.88,0.306,1.69,0.244,0.915
